The structures appear in SMILES notation.

The target in assay [1] is T1, 3-phosphoinositide-dependent protein kinase 1 (Homo sapiens) (UniProt O15530).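 Also: values are mean inhibition of PDK1.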
T1 sequence (whole entry): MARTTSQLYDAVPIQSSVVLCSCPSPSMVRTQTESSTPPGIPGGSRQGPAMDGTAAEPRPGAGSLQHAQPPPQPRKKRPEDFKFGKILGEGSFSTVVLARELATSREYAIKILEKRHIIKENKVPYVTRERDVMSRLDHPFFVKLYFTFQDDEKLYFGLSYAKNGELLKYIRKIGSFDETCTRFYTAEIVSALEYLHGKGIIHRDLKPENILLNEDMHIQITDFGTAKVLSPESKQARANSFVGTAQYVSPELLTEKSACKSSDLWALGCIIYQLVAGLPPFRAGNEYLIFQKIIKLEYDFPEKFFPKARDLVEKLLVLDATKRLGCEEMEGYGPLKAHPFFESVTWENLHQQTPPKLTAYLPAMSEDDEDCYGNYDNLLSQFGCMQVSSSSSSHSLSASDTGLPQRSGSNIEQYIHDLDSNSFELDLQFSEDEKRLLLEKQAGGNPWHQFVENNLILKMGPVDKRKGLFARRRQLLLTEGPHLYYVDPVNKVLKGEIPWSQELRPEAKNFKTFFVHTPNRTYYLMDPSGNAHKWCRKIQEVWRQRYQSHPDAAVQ
The note with it: at 0.1 µM.

In assay [2] the target is cAMP-dependent protein kinase catalytic subunit alpha (Homo sapiens) (UniProt P17612). The note with it: at 0.1 µM.
The target is the same in assay [3]. To be noted: at 1 µM.
The target in assay [4] is Protein kinase C alpha type (Homo sapiens) (UniProt P17252). To be noted: at 0.1 µM.
Assay [5] has the same target. To be noted: at 1 µM.
Assay [6] has as its target Protein kinase C beta type (Homo sapiens) (UniProt P05771). The note with it: at 0.1 µM.
Assay [7] shares this target. The note with it: at 1 µM.
Assay [8] has as its target Protein kinase C eta type (Homo sapiens) (UniProt P24723). The note with it: at 0.1 µM.
The target is the same in assay [9]. The note with it: at 1 µM.
For assay [10], the target named is Protein kinase C gamma type (Homo sapiens) (UniProt P05129). The note with it: at 0.1 µM.
The target is the same in assay [11]. The note with it: at 1 µM.
Assay [12] addresses T2, Protein kinase C iota type (Homo sapiens) (UniProt P41743).
T2 sequence (whole entry): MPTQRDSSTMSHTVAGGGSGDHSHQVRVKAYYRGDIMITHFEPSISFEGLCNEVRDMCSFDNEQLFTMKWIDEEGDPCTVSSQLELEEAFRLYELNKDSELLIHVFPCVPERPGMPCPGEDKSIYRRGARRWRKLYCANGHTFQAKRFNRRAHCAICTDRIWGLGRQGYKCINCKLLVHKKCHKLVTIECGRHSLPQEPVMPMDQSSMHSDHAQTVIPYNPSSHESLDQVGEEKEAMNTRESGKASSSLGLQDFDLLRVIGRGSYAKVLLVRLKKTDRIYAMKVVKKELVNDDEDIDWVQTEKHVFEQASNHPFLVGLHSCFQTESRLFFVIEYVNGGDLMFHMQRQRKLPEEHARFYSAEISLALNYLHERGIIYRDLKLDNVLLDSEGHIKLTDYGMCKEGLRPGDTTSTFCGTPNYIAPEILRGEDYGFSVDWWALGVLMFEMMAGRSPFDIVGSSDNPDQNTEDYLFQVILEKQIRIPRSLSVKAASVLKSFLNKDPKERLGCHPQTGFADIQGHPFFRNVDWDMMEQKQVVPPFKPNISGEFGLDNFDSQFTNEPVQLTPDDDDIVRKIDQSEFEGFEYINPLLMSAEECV
The note with it: at 0.1 µM.

The target in assay [13] is T2, Protein kinase C iota type (Homo sapiens). To be noted: at 1 µM.
The target in assay [14] is Protein kinase C theta type (Homo sapiens) (UniProt Q04759). The note with it: at 0.1 µM.
Assay [15] shares this target. To be noted: at 1 µM.
The target of assay [16] is Protein kinase C beta type (Homo sapiens) (UniProt P05771). To be noted: at 0.1 µM. This is another data set of the same source.
Assay [17] shares this target. The note with it: at 1 µM. The source holds these as a separate data set.
Assay [18] concerns the target T3, Serine/threonine-protein kinase D1 (Homo sapiens) (UniProt Q15139).
T3 sequence (whole entry): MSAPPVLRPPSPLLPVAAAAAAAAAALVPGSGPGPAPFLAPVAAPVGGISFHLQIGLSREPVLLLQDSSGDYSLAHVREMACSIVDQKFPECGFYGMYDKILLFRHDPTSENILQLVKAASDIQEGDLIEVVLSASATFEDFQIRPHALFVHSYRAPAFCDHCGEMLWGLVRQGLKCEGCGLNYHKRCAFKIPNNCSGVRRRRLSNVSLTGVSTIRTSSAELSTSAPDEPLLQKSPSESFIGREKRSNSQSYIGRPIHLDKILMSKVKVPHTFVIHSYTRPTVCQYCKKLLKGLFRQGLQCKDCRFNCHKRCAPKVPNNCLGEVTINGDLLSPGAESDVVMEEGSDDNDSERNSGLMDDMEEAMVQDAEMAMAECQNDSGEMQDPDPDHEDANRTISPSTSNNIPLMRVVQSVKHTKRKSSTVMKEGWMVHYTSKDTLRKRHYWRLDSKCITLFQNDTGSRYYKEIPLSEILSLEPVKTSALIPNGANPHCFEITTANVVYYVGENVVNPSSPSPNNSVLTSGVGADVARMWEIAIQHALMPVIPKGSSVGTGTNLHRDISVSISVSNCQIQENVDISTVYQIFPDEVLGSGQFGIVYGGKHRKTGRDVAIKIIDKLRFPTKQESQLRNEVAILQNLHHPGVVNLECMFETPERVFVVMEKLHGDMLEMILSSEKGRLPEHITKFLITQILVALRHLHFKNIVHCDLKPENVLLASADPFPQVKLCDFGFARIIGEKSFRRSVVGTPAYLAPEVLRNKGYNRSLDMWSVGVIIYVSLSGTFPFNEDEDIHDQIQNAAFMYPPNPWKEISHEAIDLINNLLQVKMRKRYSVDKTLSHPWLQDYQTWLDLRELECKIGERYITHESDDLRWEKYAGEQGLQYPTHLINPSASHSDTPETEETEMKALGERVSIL
The note with it: at 0.1 µM.

Assay [19] concerns the target T3, Serine/threonine-protein kinase D1 (Homo sapiens). The note with it: at 1 µM.
Assay [20] addresses T4, Serine/threonine-protein kinase D2 (Homo sapiens) (UniProt Q9BZL6).
T4 sequence (whole entry): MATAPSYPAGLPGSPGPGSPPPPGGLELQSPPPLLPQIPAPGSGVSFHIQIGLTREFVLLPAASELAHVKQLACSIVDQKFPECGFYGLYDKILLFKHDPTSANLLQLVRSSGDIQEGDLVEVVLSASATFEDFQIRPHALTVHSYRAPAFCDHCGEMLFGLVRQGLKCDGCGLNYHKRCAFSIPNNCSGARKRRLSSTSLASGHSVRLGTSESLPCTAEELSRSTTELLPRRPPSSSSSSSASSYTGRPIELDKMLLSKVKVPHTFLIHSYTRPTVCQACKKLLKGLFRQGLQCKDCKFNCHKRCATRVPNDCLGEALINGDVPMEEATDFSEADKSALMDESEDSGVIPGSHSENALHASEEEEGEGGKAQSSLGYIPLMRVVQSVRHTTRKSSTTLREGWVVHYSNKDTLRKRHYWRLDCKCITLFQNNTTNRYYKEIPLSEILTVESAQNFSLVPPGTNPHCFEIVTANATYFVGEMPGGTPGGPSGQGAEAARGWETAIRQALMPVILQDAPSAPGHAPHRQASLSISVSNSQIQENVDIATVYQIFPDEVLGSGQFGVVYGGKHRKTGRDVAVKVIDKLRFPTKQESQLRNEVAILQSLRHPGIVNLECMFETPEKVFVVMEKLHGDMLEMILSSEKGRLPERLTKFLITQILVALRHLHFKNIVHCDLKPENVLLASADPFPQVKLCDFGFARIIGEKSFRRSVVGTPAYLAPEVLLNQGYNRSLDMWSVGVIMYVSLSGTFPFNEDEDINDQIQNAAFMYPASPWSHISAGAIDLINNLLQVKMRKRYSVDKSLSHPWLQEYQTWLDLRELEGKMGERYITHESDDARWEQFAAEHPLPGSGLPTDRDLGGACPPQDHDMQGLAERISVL
To be noted: at 0.1 µM.

Protein kinase C beta type (Homo sapiens), sequence (P05771 2-671 limits assumed): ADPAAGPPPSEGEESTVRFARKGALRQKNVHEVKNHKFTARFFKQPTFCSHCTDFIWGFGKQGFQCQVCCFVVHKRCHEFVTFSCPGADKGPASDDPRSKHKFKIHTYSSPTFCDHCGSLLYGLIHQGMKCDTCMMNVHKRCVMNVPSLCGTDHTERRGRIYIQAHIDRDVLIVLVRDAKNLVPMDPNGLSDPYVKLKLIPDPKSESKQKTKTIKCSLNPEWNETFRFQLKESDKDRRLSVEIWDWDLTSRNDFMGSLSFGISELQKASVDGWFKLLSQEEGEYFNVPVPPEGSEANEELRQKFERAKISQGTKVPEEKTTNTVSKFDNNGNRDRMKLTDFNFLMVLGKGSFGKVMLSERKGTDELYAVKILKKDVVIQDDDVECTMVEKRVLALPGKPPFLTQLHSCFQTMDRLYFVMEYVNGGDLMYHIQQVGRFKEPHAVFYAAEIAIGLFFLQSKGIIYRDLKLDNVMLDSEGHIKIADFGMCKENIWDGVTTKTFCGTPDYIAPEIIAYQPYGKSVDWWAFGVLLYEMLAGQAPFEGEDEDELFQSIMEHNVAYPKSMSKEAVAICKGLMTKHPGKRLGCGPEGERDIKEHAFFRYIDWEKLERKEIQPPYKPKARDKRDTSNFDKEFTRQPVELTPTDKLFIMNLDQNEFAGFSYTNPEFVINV
Protein kinase C eta type (Homo sapiens), sequence (P24723 whole entry): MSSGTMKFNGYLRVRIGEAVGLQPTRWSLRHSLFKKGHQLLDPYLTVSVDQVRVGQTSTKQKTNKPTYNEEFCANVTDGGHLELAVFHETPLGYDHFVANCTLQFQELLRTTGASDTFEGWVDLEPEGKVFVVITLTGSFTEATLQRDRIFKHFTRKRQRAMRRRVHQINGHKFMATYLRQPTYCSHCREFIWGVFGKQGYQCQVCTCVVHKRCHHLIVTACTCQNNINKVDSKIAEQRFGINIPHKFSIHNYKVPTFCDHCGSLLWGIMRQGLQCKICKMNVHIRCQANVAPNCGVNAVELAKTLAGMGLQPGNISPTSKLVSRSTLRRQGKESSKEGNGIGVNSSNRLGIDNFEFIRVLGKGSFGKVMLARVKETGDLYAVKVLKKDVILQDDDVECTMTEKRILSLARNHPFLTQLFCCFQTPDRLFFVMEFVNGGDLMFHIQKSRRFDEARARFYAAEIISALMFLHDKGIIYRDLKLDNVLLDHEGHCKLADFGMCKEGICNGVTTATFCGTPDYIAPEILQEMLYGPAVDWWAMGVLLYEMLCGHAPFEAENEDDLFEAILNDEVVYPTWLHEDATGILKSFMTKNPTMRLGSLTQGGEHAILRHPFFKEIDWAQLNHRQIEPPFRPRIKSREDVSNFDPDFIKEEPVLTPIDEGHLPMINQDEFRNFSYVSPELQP
Protein kinase C theta type (Homo sapiens), sequence (Q04759 whole entry, looked up): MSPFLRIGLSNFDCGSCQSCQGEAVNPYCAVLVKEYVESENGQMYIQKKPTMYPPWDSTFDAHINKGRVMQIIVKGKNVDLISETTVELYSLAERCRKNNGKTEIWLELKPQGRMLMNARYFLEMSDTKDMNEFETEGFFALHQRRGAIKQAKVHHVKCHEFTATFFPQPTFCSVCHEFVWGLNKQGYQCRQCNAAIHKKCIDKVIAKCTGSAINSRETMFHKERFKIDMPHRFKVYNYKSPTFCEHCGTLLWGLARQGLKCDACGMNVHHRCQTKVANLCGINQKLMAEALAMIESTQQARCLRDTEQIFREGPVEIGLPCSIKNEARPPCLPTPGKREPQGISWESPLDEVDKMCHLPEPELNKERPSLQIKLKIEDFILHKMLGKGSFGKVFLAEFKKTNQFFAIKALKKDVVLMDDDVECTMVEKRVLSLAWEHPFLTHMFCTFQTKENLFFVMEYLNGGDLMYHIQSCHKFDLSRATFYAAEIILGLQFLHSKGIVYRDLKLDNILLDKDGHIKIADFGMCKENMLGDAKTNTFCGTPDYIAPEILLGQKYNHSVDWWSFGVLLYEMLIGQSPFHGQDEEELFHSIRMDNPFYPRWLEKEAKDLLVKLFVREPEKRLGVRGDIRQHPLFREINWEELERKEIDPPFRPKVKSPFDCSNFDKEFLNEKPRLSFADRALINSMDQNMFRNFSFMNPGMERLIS

As a reminder, the inhibition is the change of the read-out against control, counted positive when it falls. As to `CC(C)(CO)CNC(=O)c1ccc2c(c1)/C(=N/Nc1ccc(S(N)(=O)=O)cc1)C(=O)N2`, the inhibition is 13.1% in assay [1]; 0.87% in assay [2]; 1.58% in assay [3]; -0.39% in assay [4]; 0.27% in assay [5]; -0.69% in assay [6]. Besides, the inhibition in [7] is 0.02%; in assay [8], 2.86%; in assay [9] it was -0.08%; in [10], 1.72%; in [11], 3.43%; in [12], -0.53%. For the same compound, the inhibition in assay [13] was -0.82%; in assay [14], 0.56%; in assay [15] it was 0.9%; in [16], 0.36%; in assay [17], 1.12%; in assay [18], 0.49%. The values for the inhibition in assay [19] and in assay [20] were 13.9% and 0.9%, respectively.
With `CCn1c(-c2nonc2N)nc2c(C#CC(C)(C)O)ncc(OC3CCNCC3)c21`, the inhibition in assay [1] worked out at 2.52%; in assay [2], 62.4%; in assay [3], 89.9%; in assay [4], 3.68%; in assay [5] it was 30.4%; in [6], 41.8%. Besides, the inhibition in assay [7] was 73.2%; in assay [8], 89.7%; in assay [9], 99.9%; in [10] it was 35.1%; in assay [11], 89.5%; in assay [12], -0.03%. The inhibition in assay [13] came to 6.53%; in assay [14], 38%; in assay [15], 81.5%; in [16], 19.7%; in [17] it was 61.7%; in [18], 4.17%. For the same compound, the results for the inhibition in assay [19] and in [20] were 13.4% and 3.98%, respectively.
Turning to `N#Cc1c(NC(=O)CN2CCOCC2)sc2c1CCCC2`, the inhibition in assay [1] worked out at 2.07%; in [2], 2.3%; in [3] it was 1.82%; in [4], 2.23%; in assay [5], 5.72%; in assay [6], 0.89%. Besides, the inhibition in [7] is 2.05%; in [8], 5.18%; in [9], 3.17%; in [10], 3.77%; in assay [11], 4.29%; in [12], 1.29%. Moreover, the inhibition stood at 0.6% in assay [13]; 3.07% in assay [14]; 3.7% in assay [15]; 1.49% in [16]; 2.84% in assay [17]; 3.69% in assay [18]. In addition, the figures for the inhibition in [19] and in assay [20] were 6.16% and 3.86%, respectively.
Turning to `O=S(=O)(CCNCc1ccc(-c2ccc3ncnc(Nc4ccc(OCc5cccc(F)c5)c(Cl)c4)c3c2)o1)c1ccccc1`, the inhibition amounted to 0.78% in assay [1]; 2.48% in assay [2]; 6.82% in [3]; 1.39% in assay [4]; 2.12% in [5]; 0.95% in assay [6]. In addition, the inhibition in assay [7] worked out at 2.13%; in assay [8], 4.07%; in [9] it was 3.1%; in assay [10] it was 1.93%; in [11] it was 6.38%; in assay [12], 4.15%. Also, the inhibition in assay [13] is 4.31%; in [14], 2.33%; in [15], 2.85%; in [16] it was 2.03%; in assay [17] it was 2.6%; in assay [18], 5.17%. Also, the inhibition in assay [19] came out at 7.32%; in assay [20], 5.52%.
Take `COc1ccc2[nH]c3c4[nH]c5ccc(OC)cc5c4c4c(c3c2c1)C(=O)NC4=O`: the inhibition in assay [1] was determined as 29.8%; in assay [2], 4.03%; in [3], 17.2%; in assay [4] it was 4.27%; in assay [5], 28.7%; in assay [6], 1.55%. The inhibition is 8.91% in assay [7]; 3.82% in [8]; 19.5% in assay [9]; 4.07% in [10]; 11.7% in assay [11]; 0.72% in assay [12]. The inhibition came out at 0.15% in assay [13]; 4.69% in assay [14]; 20.9% in assay [15]; 3.68% in assay [16]; 12.9% in assay [17]; 5.02% in assay [18]. For the same compound, the inhibition in assay [19] amounted to 27%; in assay [20] it was 8.15%.
Regarding `Fc1ccc(-c2nn3ccccc3c2-c2ccncc2)cc1`, the inhibition in assay [1] was 0.82%; in [2], 2.55%; in assay [3], 16%; in assay [4], 0.75%; in assay [5], 3.12%; in [6], 8.61%. The inhibition in [7] was 37.8%; in assay [8] it was 1.31%; in assay [9], 3.71%; in assay [10], -2.68%; in assay [11] it was 2.4%; in assay [12] it was 0.48%. The inhibition in assay [13] was 3.99%; in assay [14] it was 0.74%; in [15], 2.07%; in [16], 1.95%; in assay [17], 10.9%; in [18], 1.78%. Besides, the inhibition is 6.49% in [19] and 1.93% in [20].
As to `CN1CCC(n2cnc(-c3ccc(F)cc3)c2-c2ccnc(N)n2)CC1`, the inhibition came to 3.73% in assay [1]; 3.06% in [2]; 7.95% in assay [3]; 1.23% in assay [4]; 10.6% in [5]; 0.83% in assay [6]. Moreover, the inhibition in assay [7] was determined as 7.02%; in assay [8], 3.71%; in assay [9], 4.79%; in assay [10] it was 0.37%; in assay [11] it was 8.99%; in assay [12], 0.59%. Besides, the inhibition in assay [13] was determined as 0.68%; in [14] it was 1.72%; in assay [15], 3.61%; in assay [16], 2.83%; in [17], 12.3%; in assay [18], 4.67%. The inhibition in [19] worked out at 26.3%; in assay [20], 3.25%.
